Assay results taken from PubChem BioAssay (NCATS).
Inconclusive results are not listed. Active and inactive are the calls of the source. Calls follow the shape of the dose curve; as a rule, active = well fitted curve in the direction sought with a large enough effect; inconclusive = small, poorly fitted or top-dose-only effect, or another doubt; inactive = no such curve, though single readings can be large; an effect the other way counts as inactive or inconclusive.

How the values were obtained:
[1] = biological target: Glutathione peroxidase 1 (Homo sapiens) (UniProt P07203); assay: Primary qHTS Assay for Inhibitors of Recombinant Selenoprotein Glutathione Peroxidase 1 (GPX1) (AID 1845191); also: nearly all actives have a fitted effect of over 65% in size
Sequence of Glutathione peroxidase 1 (Homo sapiens) (P07203 whole entry, looked up): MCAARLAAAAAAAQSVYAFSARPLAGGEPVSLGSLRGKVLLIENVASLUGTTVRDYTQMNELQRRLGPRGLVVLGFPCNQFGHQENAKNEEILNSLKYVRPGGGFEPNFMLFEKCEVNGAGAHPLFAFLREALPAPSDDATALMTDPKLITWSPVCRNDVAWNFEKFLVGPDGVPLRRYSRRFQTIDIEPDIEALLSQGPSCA
In short: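 Recombinant GPX1 (10 nM final) was preincubated with compound for 30 min at room temperature, then reacted with 1 mM GSH, 0.5 mM CHP, 0.5 mM NADPH and 100 nM glutathione reductase; NADPH fluorescence (340/450 nm) was read at 0 and 15 min.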

[2] = biological target: Phospholipid hydroperoxide glutathione peroxidase GPX4 (Homo sapiens) (UniProt P36969); assay: Primary qHTS Assay for Inhibitors of Recombinant Selenoprotein Glutathione Peroxidase 4 (GPX4) (AID 1845192); also: nearly all actives have a fitted effect of over 65% in size
Sequence of Phospholipid hydroperoxide glutathione peroxidase GPX4 (Homo sapiens) (P36969 whole entry, looked up): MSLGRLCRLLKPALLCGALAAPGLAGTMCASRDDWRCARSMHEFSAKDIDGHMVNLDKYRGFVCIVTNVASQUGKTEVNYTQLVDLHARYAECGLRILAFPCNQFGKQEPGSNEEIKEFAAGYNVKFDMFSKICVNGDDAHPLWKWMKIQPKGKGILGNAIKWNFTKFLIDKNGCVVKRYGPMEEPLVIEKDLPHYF
In short: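 GR-coupled readout: 100 nM GR, 1 mM GSH, 0.5 mM NADPH; NADPH fluorescence (ex 340/em 450 nm) read at t=0 and after 15 min RT. GPX4 200 nM, preincubated 30 min with compound; substrate 0.5 mM CHP.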

[3] = biological target: Luciferin 4-monooxygenase (Photinus pyralis) (UniProt P08659); assay: Primary firefly luciferase (FLuc) qHTS assay for identification of artifact compounds. (AID 1845220); also: nearly all actives have a fitted effect of over 60% in size
In short: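 In this counter-screen for luciferase artifacts, test compounds met substrate (10 uM each luciferin and ATP) before 10 nM enzyme started the reaction. Light output was measured 5 min later.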

[4] = Primary fluorescence-based thiol-reactive (MSTI) qHTS assay for identification of artifact compounds. (AID 1845221);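 also: series mostly up to about 54 µM; thiol-reactive compounds lower the probe fluorescence signal; nearly all actives have a fitted effect of over 65% in size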
In short: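 Compounds were incubated 1 h at room temperature in the dark with the MSTI probe (4 uM) in PBS pH 7.4, 2% DMSO. Signals were normalized between Acetyl-MSTI and MSTI.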

[5] = test system: Nanoluciferase (engineered Oplophorus gracilirostris luciferase); assay: Primary Nanoluciferase (NLuc) qHTS assay for identification of artifact compounds. (AID 1845222);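 also: NLuc secreted into diluted conditioned medium of S16 cells; series mostly up to about 54 µM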
In short: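 Using secreted nanoluciferase in S16 culture medium (0.22 um filtered, 1:55 dilution), compounds were preincubated 15 min at RT. Signal was generated with Nano-Glo reagent (1:100) over 5 min.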

[6] = Primary redox qHTS assay for identification of artifact compounds. (AID 1845223)
In short: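 Amplex Red (25 uM) and HRP (250 mU/mL) in HBSS, with compounds for 15 min, then 250 uM DTT for 30 min, room temperature, dark. Fluorescence 525/598 nm read; normalized to DMSO and 10 uM DA3003; Hill fit.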

Measured: Potency

C[C@]1(CO)CN(c2cc(C(=O)Nc3ccc4c(c3)-c3c(c(C(N)=O)nn3-c3ccc(F)cc3)CC4)c(Cl)cn2)C[C@@]1(C)CO
inactive: all assays above

CNC(=O)c1ccc(N2C(=S)N(c3cnc(C#N)c(C(F)(F)F)c3)C(=O)C23CCC3)cc1F
not listed: [5]
inactive: all other assays above

COc1ccc(-n2nc(C(N)=O)c3c2C(=O)N(c2ccc(N4CCCCC4=O)cc2)CC3)cc1
inactive: all assays above

CC(C)(O)c1cc2nc(-c3cnc(N)nc3)nc(N3CCOCC3)c2s1
not listed: [5]
inactive: all other assays above
